Where “and” joins values, the source holds several entries; their conditions need not be identical. Identical values can stand only once. The whole screen tested about 5,500 compounds, of which about 2,000 (36%) were called active. Another 18% or so got no clear call; they are omitted. Rule as the data show it: active = normalized growth mostly below about 0.91 (no sharp cut-off); inconclusive = no clear call, values can overlap the other calls; inactive = mostly above about 0.92. This is one part of the list.
Experiment: chemical genetic growth profiling, strain panel (AID 1159580);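 also: tested at 20 µM; growth read once vehicle control cultures reached saturation at 30 °C; 1 = growth at the plate median or of vehicle wells; lower values mean less growth of the strain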
Details: S. cerevisiae deletion strains, growth OD

Measured: normalized growth

COc1ccc(-c2oc3c(CC=C(C)C)c(O[C@@H]4O[C@H](CO)[C@@H](O)[C@H](O)[C@H]4O)cc(O)c3c(=O)c2O[C@@H]2O[C@@H](C)[C@H](O)[C@@H](O)[C@H]2O)cc1
active: locus YBR021W, strain FUR4, active compounds read low 1.19 [resistant]
inactive: locus YAL013W, strain DEP1, active compounds read low 1.04 | locus YAL021C, strain ccr4, active compounds read low 1.05 | locus YAL026C, strain drs2, active compounds read low 1.05 | locus YAL030W, strain snc1, active compounds read low 1.04 | locus YBL061C, strain skt5, active compounds read low 1.03 | locus YBR009C, strain hhf1, active compounds read low 1.03 | locus YBR023C, strain chs3, active compounds read low 1.02 | locus YBR171W, strain sec66, active compounds read low 1.06 | locus YBR229C, strain ROT2, active compounds read low 1 | locus YBR231C, strain swc5, active compounds read low 1.03 | locus YBR279W, strain paf1, active compounds read low 1.03 | locus YCL011C, strain gbp2, active compounds read low 1.03 | locus YCL016C, strain dcc1, active compounds read low 1 | locus YCL029C, strain bik1, active compounds read low 0.976 | locus YCL061C, strain MRC1, active compounds read low 1.04 | locus YCL069W, strain vba3, active compounds read low 1.02 | locus YCR088W, strain abp1, active compounds read low 1.04 | locus YDL005C, strain med2, active compounds read low 1.03 | locus YDL035C, strain GPR1, active compounds read low 1 | locus YDL040C, strain nat1, active compounds read low 1.02 | locus YDL074C, strain BRE1, active compounds read low 0.988 | locus YDL101C, strain DUN1, active compounds read low 0.989 | locus YDL185W, strain tfp1, active compounds read low 0.955 | locus YDL192W, strain arf1, active compounds read low 0.987 | locus YDR001C, strain nth1, active compounds read low 1.04 | locus YDR069C, strain doa4, active compounds read low 1.06 | locus YDR101C, strain arx1, active compounds read low 0.975 | locus YDR137W, strain rgp1, active compounds read low 1.07 | locus YDR150W, strain NUM1, active compounds read low 1.01 | locus YDR159W, strain sac3, active compounds read low 1.07 | locus YDR162C, strain NBP2, active compounds read low 0.989 | locus YDR195W, strain ref2 1.05 | locus YDR297W, strain sur2, active compounds read low 1.03 | locus YDR318W, strain mcm21, active compounds read low 0.986 | locus YDR334W, strain swr1, active compounds read low 1.04 | locus YDR335W, strain msn5, active compounds read low 1.02 | locus YDR388W, active compounds read low 0.99 | locus YDR392W, strain spt3, active compounds read low 1 | locus YDR502C, strain sam2, active compounds read low 0.989 | locus YEL003W, strain gim4, active compounds read low 1.03 | locus YEL037C, strain rad23, active compounds read low 1.03 | locus YEL061C, strain CIN8 (second series), active compounds read low 1.04 | locus YEL061C, strain CIN8, active compounds read low 0.993 | locus YER015W, strain faa2, active compounds read low 1.02 | locus YER016W, strain bim1, active compounds read low 1.03 | locus YER110C, active compounds read low 0.966 | locus YER111C, strain swi4, active compounds read low 1.05 | locus YER155C, strain BEM2 (second series), active compounds read low 1.05 | locus YER155C, strain BEM2, active compounds read low 1 | locus YER167W, strain BCK2, active compounds read low 1.01 | locus YFR010W, strain ubp6, active compounds read low 1.05 | locus YGL078C, strain dbp3, active compounds read low 0.983 | locus YGL086W, strain mad1, active compounds read low 0.975 | locus YGL167C, strain pmr1, active compounds read low 1.02 | locus YGL173C, strain kem1, active compounds read low 1.05 | locus YGL227W, strain vid30, active compounds read low 1.04 | locus YGL240W, strain doc1, active compounds read low 1.04 | locus YGL248W, strain PDE1, active compounds read low 1.01 | locus YGL253W, strain hxk2, active compounds read low 0.946 | locus YGR078C, strain PAC10, active compounds read low 1 | locus YGR135W, strain pre9, active compounds read low 1 | locus YGR252W, strain gcn5, active compounds read low 1.06 | locus YHR013C, strain ard1, active compounds read low 1.03 | locus YHR027C, strain rpn1, active compounds read low 1.03 | locus YHR030C, strain SLT2, active compounds read low 0.99 and 1.02 | locus YHR079C, strain IRE1 (second series), active compounds read low 0.965 | locus YHR079C, strain IRE1, active compounds read low 1.03 | locus YHR094C, strain hxt1, active compounds read low 0.988 | locus YHR129C, strain ARP1, active compounds read low 0.996 | locus YHR142W, strain chs7, active compounds read low 1.01 | locus YHR200W, strain rpn10, active compounds read low 0.997 | locus YIL066C, strain RNR3, active compounds read low 1.02 | locus YIL073C, strain SPO22, active compounds read low 0.924 | locus YIL125W, strain kgd1, active compounds read low 0.985 | locus YIR030C, strain dcg1, active compounds read low 0.983 | locus YJL092W, strain hpr5, active compounds read low 1.04 | locus YJL095W, strain BCK1 (second series), active compounds read low 1.03 | locus YJL095W, strain BCK1, active compounds read low 0.975 and 1.02 | locus YJL115W, strain asf1, active compounds read low 1.05 | locus YJL129C, strain trk1, active compounds read low 1.02 | locus YJL134W, strain LCB3, active compounds read low 1.01 | locus YJL154C, strain vps35, active compounds read low 1.04 | locus YJL164C, strain tpk1, active compounds read low 1.01 | locus YJL166W, strain qcr8, active compounds read low 1.04 | locus YJL168C, strain set2, active compounds read low 0.985 | locus YJL187C, strain SWE1 (second series), active compounds read low 0.987 | locus YJL187C, strain SWE1, active compounds read low 1.02 | locus YJR043C, strain POL32, active compounds read low 1.04
